A selection: hits, their analogues and other compounds. The true share with any hit is near 11%.
HP1b binding inh = HTS for Inhibitors of HP1-beta Chromodomain Interactions with Methylated Histone Tails; Chromobox protein homolog 1 (Homo sapiens), P83916; AlphaScreen HP1-beta / biotin-H3K9me3 peptide binding; Potency, µM (highest dose often 114 µM), for inactives: at the top dose activity change, negative = inhibition, actives largely listed as inhibitors; AID 540317, 2011; 390,000 compounds, 0.56% hits; further: nearly all actives have a fitted effect of over 70% in size
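AlphaScreen: HP1-beta (50 nM) preformed 30 min with biotin-H3(1-18)K9me3 peptide (50 nM) in PBS pH 7.4, 0.01% Tween-20. Compound added for 30 min at RT, then streptavidin donor/nickel chelate acceptor beads (10 ug/mL) for 30 min.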
L3MBTL1 block = qHTS Assay for the Inhibitors of L3MBTL1; AlphaScreen L3MBTL1–H3K9me1 peptide binding; Potency, µM (series often up to 57.1 µM), inactives show top-dose activity, negative = inhibition, actives largely listed as inhibitors; 230,000 compounds, 0.66% hits; further: on the % scale 0 is the no-effect control and ±100 the full control effect; nearly all actives have a fitted effect of over 60% in size
Target sequence (Q9Y468 whole entry, looked up): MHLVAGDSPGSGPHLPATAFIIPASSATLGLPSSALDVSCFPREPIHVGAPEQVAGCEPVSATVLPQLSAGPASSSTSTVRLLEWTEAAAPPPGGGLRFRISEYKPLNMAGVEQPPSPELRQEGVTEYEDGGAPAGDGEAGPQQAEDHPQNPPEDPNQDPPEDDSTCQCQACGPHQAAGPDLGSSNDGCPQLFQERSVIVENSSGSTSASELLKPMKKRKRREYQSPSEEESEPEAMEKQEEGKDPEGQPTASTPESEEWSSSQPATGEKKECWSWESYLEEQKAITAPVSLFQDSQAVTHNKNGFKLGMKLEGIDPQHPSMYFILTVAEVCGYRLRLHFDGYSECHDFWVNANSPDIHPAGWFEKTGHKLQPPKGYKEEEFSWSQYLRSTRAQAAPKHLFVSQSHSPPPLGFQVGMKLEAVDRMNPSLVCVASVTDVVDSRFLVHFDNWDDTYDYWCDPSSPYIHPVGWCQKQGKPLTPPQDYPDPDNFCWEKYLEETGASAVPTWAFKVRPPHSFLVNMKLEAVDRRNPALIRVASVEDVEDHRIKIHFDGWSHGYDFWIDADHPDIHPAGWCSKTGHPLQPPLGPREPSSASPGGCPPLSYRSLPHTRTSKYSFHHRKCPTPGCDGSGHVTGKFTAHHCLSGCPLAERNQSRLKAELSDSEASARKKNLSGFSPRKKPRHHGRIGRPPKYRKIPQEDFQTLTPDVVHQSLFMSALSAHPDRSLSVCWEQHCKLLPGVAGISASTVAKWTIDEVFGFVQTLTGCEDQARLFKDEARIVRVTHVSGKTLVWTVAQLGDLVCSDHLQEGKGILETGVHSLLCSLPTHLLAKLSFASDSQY
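L3MBTL1 50 nM + b-AHA-H3(1-15)K9me1 75 nM, 30 min RT; compound added, 30 min RT; streptavidin donor/Ni-chelate acceptor beads 10 ug/mL each final, 30 min RT dark; AlphaScreen read.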
G9a block = qHTS Assay for Inhibitors of Histone Lysine Methyltransferase G9a. Histone-lysine N-methyltransferase EHMT2 (Homo sapiens), Q96KQ7. G9a H3K9 monomethylation, AlphaScreen, 2 h. Potency, µM (top dose mostly 102 µM), for the others: at the top dose activity, negative = inhibition, usual class: inhibitors. 350,000 compounds, 8.8% hits. AID 504332, 2011; further: on the % scale 0 is the no-effect control and ±100 the full control effect; nearly all actives have a fitted effect of over 75% in size
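Signal arises when biotinylated H3K9 peptide, once monomethylated, bridges streptavidin donor and antibody-captured acceptor beads. Enzyme at 20 nM was preincubated 15 min with test compounds; peptide 500 nM and SAM 20 uM then reacted for 2 h.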
JMJD2A Tudor = qHTS Assay for Inhibitors of JMJD2A-Tudor Domain; Lysine-specific demethylase 4A (Homo sapiens), O75164; AlphaScreen JMJD2A-Tudor / H3K4me3 peptide binding; Potency, µM (titrated, usually from 114 µM), without a hit: at the highest dose activity change, negative = inhibition, most hits filed as inhibitors; 390,000 compounds, 4.4% hits; AID 504339, 2011; further: on the % scale 0 is the no-effect control and ±100 the full control effect; nearly all actives have a fitted effect of over 50% in size
BAZ2B block = qHTS Assay for Inhibitors of BAZ2B; AlphaScreen BAZ2B-H3K14Ac peptide displacement; 360,000 compounds, 4.4% hits; Potency, µM (doses to about 114 µM), inactives show at the highest dose activity change, negative = inhibition, usual class: inhibitors; further: on the % scale 0 is the no-effect control and ±100 the full control effect; nearly all actives have a fitted effect of over 60% in size
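In this displacement format the biotinylated H3(5-23) peptide acetylated at Lys14 serves as ligand at 50 nM, with BAZ2B at 50 nM in PBS pH 7.4 containing 0.01% Tween-20. Donor and acceptor beads are 10 ug/mL final.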
Active calls of the source: *; ? = inconclusive; / = not tested or not shown; ! = a repeat was not active; [ ] = another dose, or the depositor's remark. The call rests on the fitted dose curve; in most records, active means well fitted inhibition curve with a large enough effect; inconclusive means small, poorly fitted or top-dose-only effect; inactive means no such curve, though single readings can be large or run the other way. Potency means the concentration at half of the fitted maximal effect.

SMILES | HP1b binding inh | L3MBTL1 block | G9a block | JMJD2A Tudor | BAZ2B block
Cc1c(Cl)cccc1-n1c(-c2cccnc2)n[nH]c1=S | 43% | -12% | 16%[12.7 µM] | 35µM* | -2%
O=C(NC1CCCCC1)C(c1ccncc1)N(C(=O)Cn1nnc(-c2cccs2)n1)C1CCCC1 (centres undefined) | 5% | 1% | 22µM* | -28% | 4%
Cc1c(Cl)ccc2sc(NC(=O)c3ccco3)nc12 | 35% | 49% | / | -6% | 38%
C/C(=N\NC(=O)c1cc(O)cc(O)c1)c1ccc(NC(=O)Cc2ccccc2)cc1 | 32µM* | / | 8.9µM* | 14µM* | 8.9µM*
COC(=O)c1sc(N2C(=O)C(=O)/C(=C(/O)c3ccc(C)cc3)C2c2ccco2)nc1C (centres undefined) | -15% | / | ? | 63µM* | -31%
COc1ccc(CNC(=O)CNS(=O)(=O)c2cccc(C#N)c2)cc1OC | 19% | / | 50µM* | -20% | -15%
O=C(c1cc(Br)ccc1O)N1CCN(S(=O)(=O)Cc2ccccc2)CC1 | 23% | 1% | 1%[12.7 µM] | -2% | 6%
CCc1ccc2occ(CC(=O)Nc3ccccc3C(F)(F)F)c2c1 | 20% | / | -9%[59 µM] | 3% | -11%
COc1ccc(NC(=O)c2cccc(S(=O)(=O)NCc3ccco3)c2)c(OC)c1 | -1% | -6% | -22%[59 µM] | -23% | -8%
COc1ccc(C2=NOC(Cn3nc(-c4ccccc4)cc3C(=O)NCc3ccccc3OC)C2)cc1 (centres undefined) | 24% | 25% | / | -26% | /
CSc1ccccc1NC(=O)C1=CC(c2cccs2)=NS(=O)(=O)N1C | -4% | -6% | 35µM* | ? | -37%
O=C1c2ccccc2C(=O)N1CCc1csc(NNc2nc(CCN3C(=O)c4ccccc4C3=O)cs2)n1 | -12% | / | ? | ? | 35µM*
COc1ccc(NC(=O)CN2C(=O)NC3(CC(C)CC(C)(C)C3)C2=O)cc1S(=O)(=O)N1CCCCC1 (centres undefined) | 11% | -2% | 16µM* | -32% | -1%
CCN1CCCC1CNc1ncnc2c1[nH]c1ccc(Cl)cc12 (centres undefined) | 15% | -6% | 50µM* | -20% | -1%
CN1C(C(=O)Nc2ccccn2)=C(O)c2sccc2S1(=O)=O | 10% | -6% | ? | 50µM* | 50µM*
CCOc1ccc(NC(=O)CSc2nnc3c(n2)[nH]c2ccc(S(=O)(=O)N(C)C)cc23)cc1 | -2% | / | / | ? | /
CC(NC(=O)/C(C#N)=C/c1ccc(Cl)c([N+](=O)[O-])c1)c1ccccc1 (centres undefined) | -8% | -12% | ? | ? | ?
Cc1sc(C(C2C(=O)CC(C)(C)CC2=O)C2C(=O)CC(C)(C)CC2=O)cc1[N+](=O)[O-] | -9% | -22% | 7.9µM* | 28µM* | 56µM*
COc1ccc(C(NC(C)=O)c2ccc3cccnc3c2O)c(OC)c1 (centres undefined) | 26% | ? | 44%[59 µM] | 79µM* | 28µM*
COc1cc2c(cc1OC)C1(O)C(=O)c3ccc(O)c(C(=O)O)c3OC1CO2 (centres undefined) | / | / | -27%[2.33 µM] | / | /
CCOC(=O)C1CCCN(C(=O)c2ccc(Cl)cc2)C1 (centres undefined) | 52% | 1% | 79µM* | -4% | -10%
CSc1ccccc1Sc1cc(C(=O)O)c2ccccc2n1 | 23% | -10% | 10µM* | 3% | -1%
O=C(Nc1ccc(Br)cc1F)c1ccc2c(c1)OCCO2 | 5% | / | 50µM* | -11% | -2%
CN1CCN(S(=O)(=O)c2ccc([N+](=O)[O-])cc2)CC1 | 47% | 3% | 2%[59 µM] | -12% | -1%
CC1(C)Cc2c(cnn2-c2ccccc2)-c2c1c1ccccc1n2CC(O)CBr (centres undefined) | -18% | -6% | ? | ? | ?
SMILES | HP1b binding inh | L3MBTL1 block | G9a block | JMJD2A Tudor | BAZ2B block
Cc1cc(-c2ccc(N=Nc3c(S(=O)(=O)O)cc4cc(S(=O)(=O)O)cc(N)c4c3O)c(C)c2)ccc1N=Nc1c(S(=O)(=O)O)cc2cc(S(=O)(=O)O)cc(N)c2c1O | / | 0.2µM* | ? | / | 1.4µM*
COc1ccc(-c2cc(C(C)=O)c(C)n2CCC(=O)Nc2cc(Cl)ccc2C)cc1 | 37% | / | -4%[59 µM] | -19% | -5%
COc1ccc(N2CCN(CC(O)COc3c(OC)cccc3OC)CC2)cc1 (centres undefined) | 6% | / | 35µM* | 56µM*! | 79µM*
C=CCC(O)[C@H](Cc1cnc2ccccc2c1)[C@H](/C=C/CCCC)c1ccccc1 (some centres undefined) | 60% | / | / | 2% | /
CCOC(=O)CSc1nnc(CSc2nc(C)cc(C)n2)n1Cc1ccco1 | 34% | / | ? | -18% | -3%
CC(=O)c1sc(NC(=O)c2c(-c3ccccc3)c(-c3ccccc3)nn(C)c2=O)nc1C | 35% | / | -4%[59 µM] | -12% | 2%
C=CCSC1=N/C(=C\c2ccc(C(=O)O)cc2)C(=O)S1 | -5% | -23% | 45µM* | 6% | -29%
O=C(CNS(=O)(=O)c1cccc2nsnc12)NC1CCCCC1 | 21% | / | 2%[2.33 µM] | -10% | 15%
CCC(C)NC(=O)C1CCN(C(=O)c2ccc(-n3ccc4ccccc43)s2)CC1 (centres undefined) | -7% | / | 4%[59 µM] | -19% | 2%
CCOC(=O)Cc1ccc(NC(=O)N2CC(C)Oc3ccc(Cl)cc32)cc1 (centres undefined) | 58% | / | -23%[59 µM] | 4% | -3%
CCOc1cccc(C2C=C(c3ccc4c(c3)OCO4)NC(c3cccc(Br)c3)N2)c1O (centres undefined) | 18%[57 µM] | / | / | 2%[57.1 µM] | /
COC(=O)c1ccc(OC)c(Cn2c(=O)n(-c3cccc(Cl)c3)c(=O)c3c2c2cc(C)ccc2n3C)c1 | 21% | / | -11%[59 µM] | -12% | 2%
CNc1nc(-c2ccc3c(c2)CCN3C(=O)c2ccccc2F)c(C)s1 | -5% | -1% | 35µM* | -30% | -15%
Cc1ccc(NS(=O)(=O)c2ccc3[nH]c4c(c3c2)CCCCCC4)cc1Cl | 22% | / | -33%[59 µM] | ? | -24%
CC1CCN(CCOCCOc2ccccc2Br)CC1 | ? | 7%[11.4 µM] | ? | 2.5µM* | 56µM*
Cc1cc(OCC(=O)NNC(=S)NC(=O)c2ccc(Br)o2)ccc1Cl | 12% | / | 32µM* | -18% | -33%
CC(C)c1ccccc1OCC(O)CN1CCN(S(=O)(=O)c2ccc([N+](=O)[O-])cc2)CC1 (centres undefined) | ? | / | 35µM* | 20µM* | 40µM*
CCCN1C(=O)c2ccccc2NC1c1ccc(OC)c(COc2ccc([N+](=O)[O-])cc2)c1 (centres undefined) | 3%[57 µM] | / | / | -23%[57.1 µM] | /
CCOc1cc(N2CCOCC2)c(OCC)cc1NS(=O)(=O)c1ccc(Cl)s1 | -2% | ? | ? | ? | 50µM*
O=C(NCc1ccccc1Cl)NCc1noc2ccccc12 | 27% | / | 10%[59 µM] | 12% | -2%

Screens as filed in PubChem BioAssay.
